Source: PubChem
Rows were chosen to be rich in hits. Some 12% of all compounds tested hit in one or more screens of this group.
HP1b binding inh: inhibitors of HP1-beta chromodomain binding to methylated histone tails; P83916; AlphaScreen HP1-beta / biotin-H3K9me3 peptide binding; Potency, µM (titrated, usually from 114 µM), for the others: at the highest dose activity change, negative = inhibition, actives largely listed as inhibitors; actives 0.56% (n = 390,000); note: nearly all actives have a fitted effect of over 70% in size
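HP1-beta protein (50 nM final) preincubated 30 min at room temperature with biotinylated H3(1-18)K9me3 peptide (50 nM) in PBS pH 7.4, 0.01% Tween-20, then compound added for 30 min. AlphaScreen streptavidin donor/nickel chelate acceptor beads (10 ug/mL final), 30 min dark, luminescence read.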
L3MBTL1 block: L3MBTL1 (human) inhibition. Q9Y468. AlphaScreen L3MBTL1–H3K9me1 peptide binding. Potency, µM (titrated, usually from 57.1 µM), for inactives: top-dose activity, negative = inhibition, usual class: inhibitors. actives 0.66% (n = 230,000); note: % is set by controls: 0 for no effect and ±100 for the full control effect; nearly all actives have a fitted effect of over 60% in size
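Read-out is AlphaScreen signal from streptavidin donor and nickel chelate acceptor beads (10 ug/mL final each) bridging L3MBTL1 (50 nM) and biotinylated K9-monomethylated H3(1-15) peptide (75 nM), after 30 min compound exposure at room temperature.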
BAZ2B inh: inhibitors of human BAZ2B bromodomain | Q9UIF8 | AlphaScreen BAZ2B-H3K14Ac peptide displacement | Potency, µM (titrated, usually from 114 µM), for inactives: top-dose activity change, negative = inhibition, most hits filed as inhibitors | actives 4.4% (n = 360,000) | AID 504333; note: % is set by controls: 0 for no effect and ±100 for the full control effect; nearly all actives have a fitted effect of over 60% in size
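AlphaScreen displacement: compounds (up to 110uM) incubated 30 min at room temperature with a preformed 50 nM BAZ2B/50 nM biotinylated H3K14Ac peptide complex in PBS pH 7.4 with Tween-20. Donor and acceptor beads at 10 ug/mL final added, 20 min light-protected before reading.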
G9a block: G9a (human) methyltransferase inhibition; G9a H3K9 monomethylation, AlphaScreen, 2 h; Potency, µM (series often up to 102 µM), for the others: at the highest dose activity, negative = inhibition, most hits filed as inhibitors; actives 8.8% (n = 350,000); AID 504332; note: % is set by controls: 0 for no effect and ±100 for the full control effect; nearly all actives have a fitted effect of over 75% in size
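Signal arises when biotinylated H3K9 peptide, once monomethylated, bridges streptavidin donor and antibody-captured acceptor beads. Enzyme at 20 nM was preincubated 15 min with test compounds; peptide 500 nM and SAM 20 uM then reacted for 2 h.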
Sfp inh: Sfp phosphopantetheinyl transferase inhibition. Q9F4F7. actives 3.5% (n = 310,000). AID 1490. Biochemical Sfp PPTase activity, qHTS. Potency, µM, without a hit: largest response in the series, negative = inhibition, most hits filed as inhibitors;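 note: the enzyme is Sfp with the accession as filed and its product quenches rhodamine fluorescence; 0% = enzyme reaction without inhibitor and -100% = no enzyme wells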
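Reaction rates are the 30-min fluorescence difference (ex 525, em 598 nm) in wells containing 15 nM Sfp, 5 uM rhodamine-CoA and 12.5 uM BHQ-2-YbbR at pH 7.6 with 10 mM MgCl2.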
JMJD2A Tudor: JMJD2A Tudor domain (human) inhibition | Potency, µM (top dose mostly 114 µM), for the others: at the top dose activity change, negative = inhibition, hits mostly inhibitors | AlphaScreen JMJD2A-Tudor / H3K4me3 peptide binding | O75164 | actives 4.4% (n = 390,000); note: % is set by controls: 0 for no effect and ±100 for the full control effect; nearly all actives have a fitted effect of over 50% in size
* hit, by the source's call; u = inconclusive; x = not tested or not shown; ! = repeats disagree; [ ] = another dose, or the depositor's remark. Calls come from the whole dose curve; as a rule, active = well fitted curve in the direction sought with a large enough effect; inconclusive = small, poorly fitted or top-dose-only effect, or another doubt; inactive = no such curve, though single readings can be large; an effect the other way counts as inactive or inconclusive. Potency is the fitted concentration of half-maximal effect.

SMILES	HP1b binding inh	L3MBTL1 block	BAZ2B inh	G9a block	Sfp inh	JMJD2A Tudor
COc1ccc(-c2cn3nc(N4CCCC(C(=O)Nc5cccc(Cl)c5C)C4)sc3n2)cc1 (stereo not given)	16%	x	-1%	-35%[59 µM]	x	-9%
CCN(CC)C(=O)CSc1ncccc1-c1nc2ccccc2[nH]1	34%	2%	-12%	50µM*	6%	-14%
C#CCOCCOCCOCCNc1nc(N2CCN(C(=O)[C@H](CCC(=O)O)n3cc(C(N)[C@H](C)CC)nn3)CC2)nc(N2CCN(C(=O)[C@H](Cc3ccc(O)cc3)n3cc(C(N)[C@H](C)CC)nn3)CC2)n1 (stereo not given in full)	76%	-13%	50µM*	-130%[59 µM]	9%	40µM*
N[C@H](C(=O)O)c1cc(O)cc(O)c1	x	x	x	33%[59 µM]	45µM*!	x
Cc1ccc(NC(=O)CN2C(=O)S/C(=C\c3cc(C)n(-c4ccc(C(=O)O)cc4)c3C)C2=O)cc1	2%	-18%	50µM*	x	8%	u
CCOC(=O)c1c(-c2ccccc2)csc1NC(=O)c1ccc(S(=O)(=O)N2CC(C)OC(C)C2)cc1 (stereo not given)	36%	4%	4%	7%	0%	-1%
Cc1ccc(NNC(=O)CCc2ccccc2)c(C)c1	29%	-1%	-5%	32µM*	-1%	2%
Cc1cc(C(=O)OCC(=O)N2CCOCC2)c2ccccc2n1	u	-2%	7%	0%[59 µM]	-23%	35µM*
Cc1ccc(C(=O)OC2=C(C(=O)c3ccccc3)N(C)S(=O)(=O)c3ccccc32)cc1	-5%	x	-20%	u	x	u
CC(/C=N/NC(=O)Cc1cccn1C)=C\c1ccco1	-2%	-25%	u	11µM*	40µM*	u
Cc1ccc(S(=O)(=O)NCCC(=O)Nc2ccc(C)cc2C(=O)c2ccccc2)cc1	-7%	1%	-32%	5%[59 µM]	-3%	50µM*
Cc1ccc(-c2csc3nnc(SCC(=O)Nc4nsc(-c5ccccc5)n4)n23)cc1	9%	x	-6%	-2%[59 µM]	-2%	-12%
CCc1nnc(NC(=O)CSc2ccc(-c3ccc(C)cc3)nn2)s1	20%	-4%	-28%	50µM*	u	-34%
FC(F)(F)c1ccc(/C=N/N2CCN(Cc3cccc4ccccc34)CC2)cc1	-2%	8%	-30%[57.1 µM]	-12%	14%	-20%[57.1 µM]
CC1=C(C(=O)Nc2ccccc2C)C(c2ccccn2)n2nc(SCc3ccccc3F)nc2N1 (stereo not given)	0%	x	-6%	-14%[59 µM]	x	-12%
Cc1cccc(NC(=O)C2CCN(C(=O)[C@@H]3Cc4ccccc4CN3)CC2)c1	31%	x	-9%	u	6%	-14%
Cc1cccc(/C=N/NC(=O)c2ccc3c(c2)OCCO3)c1O	x	x	20µM*	37%	4%	x
C=CCNc1oc(-c2ccc(OCC)cc2)nc1C#N	8%	-6%	-1%	2%[59 µM]	3%	-20%
O=S(=O)(Nc1c(Br)cc(Br)c2cccnc12)C1CC1	20%	x	x	x	x	25µM*
CCCCn1c(-c2ccc([N+](=O)[O-])cc2)n[nH]c1=S	u	3%	-5%	u	-8%	7.9µM*
COc1ccc(CC(=O)NCc2cn3ccsc3n2)cc1	39%	x	-3%	-19%	0%	-26%
COc1ccc(CNCC(O)(c2ccc(Cl)cc2)c2ccc(Cl)cc2)cc1OC	12%	-4%	-10%	-2%	45µM*	-25%
CCCS(=O)(=O)N1CCN(Cc2c[nH]c3ccccc23)CC1	u	-8%	50µM*	25µM*	-13%	22µM*
Cc1ccc(SCc2nc(-c3ccc(C(=O)NCc4ccccc4Cl)cc3)oc2C)cc1	44%	x	-6%	5%[59 µM]	x	3%
O=C(Nc1nc(=O)c2ccccc2s1)c1ccccc1	18%	9%	-7%	u	50µM*	-34%
SMILES	HP1b binding inh	L3MBTL1 block	BAZ2B inh	G9a block	Sfp inh	JMJD2A Tudor
O=C(O)CC1S/C(=N/N=C/c2ccc(-c3ccccc3[N+](=O)[O-])o2)NC1=O (stereo not given)	4%	x	50µM*	-42%[2.33 µM]	22µM*	u
O=C(COc1ccccc1)Nc1nc(-c2cccnc2)cs1	25%	-10%	9%	u	x	-5%
C=CCSc1nc2ccccc2c(=O)[nH]1	29%	8%	-5%	14%	-9%	-17%
O=C(C#Cc1ccccc1)c1ccco1	54%	x	2%	40µM*	u	-5%
CCc1ccccc1NC(=O)Cn1cc2c(n1)CCC(C)C2 (stereo not given)	13%	x	2%	1%[59 µM]	x	-12%
c1ccc(-c2nn3c(Cn4cnc5ccccc54)nnc3s2)cc1	u	u	-28%	1.3µM*	10µM*	-32%
COc1ccc(N2CCN(C(=O)c3ccc4[nH]c(C)c(C)c4c3)CC2)cc1	31%	x	40µM*	18%[12.7 µM]	1%	-5%
COCCn1c(CCc2ccccc2)n[nH]c1=S	14%	-7%	0%	-7%	12%	u
COC(=O)c1c(C)nn(-c2ccc(F)cc2)c1-n1cccc1	57%	x	6%	16%[59 µM]	x	18%
Cc1cc2c(Nc3ccc(C(=O)O)cc3)ncnc2s1	30%	-3%	-3%	x	4%	-9%
Cc1cccc(CN2CCN(CC(=O)O)C2=O)c1	32%	-8%	-11%	u	89µM*	4%
O=C(Nc1cccc(F)c1)N1CCCC2(CCN(C(=O)c3ccncc3)CC2)C1	x	x	x	5%[12.7 µM]	5%	x
COC(=O)Nc1ccc(S(=O)(=O)N2CCN(C)CC2)cc1	22%	-4%	4%	u	25%	79µM*
Cc1ccccc1C(=O)Nc1ccccc1OCc1cc(=O)n2ccccc2n1	13%[57 µM]	x	9%	1%[59 µM]	x	-19%
Cc1ccc(/C([O-])=C(/C(=S)NCc2ccccc2)[n+]2ccccc2)cc1[N+](=O)[O-]	-9%	-4%	u	20µM*	-26%	-25%
CCOC(=O)c1nsnc1NCCSC(=N)N	15%	6%	10%	8.9µM*	3%	-3%
CCc1cccc2c(-c3ccccc3)c3c(nc12)OCC3	x	x	x	x	-14%	x
S=C(c1ccc2c(c1)OCO2)N1CCOCC1	-6%	x	-23%	32µM*	-27%	3%
Cc1cccc(N2CCN(C(=O)CCNS(=O)(=O)c3ccc4c(c3)CCN4C(=O)C3CC3)CC2C)c1 (stereo not given)	18%[57 µM]	x	-10%	9%[59 µM]	x	-27%
COc1ccccc1NC(=O)N(Cc1ccco1)Cc1cc2cc(C)cc(C)c2[nH]c1=O	-2%	-6%	u	45µM*	-21%	u
COC(=O)c1c(NC(=O)Nc2ccc(Cl)cc2)sc(C)c1C	14%	x	-1%	5%[59 µM]	-3%	-13%
O=[N+]([O-])c1cc(-c2nc(-c3ccccc3)no2)ccc1N1CCOCC1	39%	x	-2%	-42%[59 µM]	x	-13%
Brc1ccccc1OCCN1CCCC1	79µM*	x	x	x	x	20µM*
Oc1ccc(Cn2ccnc2)c2cccnc12	20%	1.6µM*	0.71µM*	u	19%	2µM*
Cc1nn(C)c(Cl)c1S(=O)(=O)N[C@@H](c1ccccc1)[C@]1(C)C[C@H]1[C@@H](C)C(=O)Nc1ccc2ccccc2c1	24%	-10%	-25%	50µM*	8%	-18%
N[C@@H](Cc1ccccc1)C(=O)N1CCC(C(=O)N[C@@H](CCC(=O)O)C(=O)O)CC1	19%	x	1%	79µM*	-3%	18µM*
